About 2,100 (0.62%) of roughly 340,000 compounds were called active.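 Rule for the calls: active = first-screen hits whose inhibition reached a set limit at any dose in the follow-up dose series; inconclusive = inhibition above the set first-screen limit but never retested; inactive = the rest.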 A selection follows. Potency and affinity values are given separately.
target: Rac GTPase-activating protein 1 (Homo sapiens) (UniProt Q9H0H5); test: blockers of MgcRacGAP-driven Rac1 GTP hydrolysis – biochemical, ADP Hunter fluorescence, primary and confirmatory, confirmation (AID 624330); conditions: MgcRacGAP-stimulated Rac1 GTP hydrolysis, at 30 µM, stronger effect = higher value, GST-tagged Rac1 F28L mutant substrate;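 note: fluorescence reports GDP produced by GAP-driven GTP hydrolysis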
Sequence (Q9H0H5 whole entry, looked up): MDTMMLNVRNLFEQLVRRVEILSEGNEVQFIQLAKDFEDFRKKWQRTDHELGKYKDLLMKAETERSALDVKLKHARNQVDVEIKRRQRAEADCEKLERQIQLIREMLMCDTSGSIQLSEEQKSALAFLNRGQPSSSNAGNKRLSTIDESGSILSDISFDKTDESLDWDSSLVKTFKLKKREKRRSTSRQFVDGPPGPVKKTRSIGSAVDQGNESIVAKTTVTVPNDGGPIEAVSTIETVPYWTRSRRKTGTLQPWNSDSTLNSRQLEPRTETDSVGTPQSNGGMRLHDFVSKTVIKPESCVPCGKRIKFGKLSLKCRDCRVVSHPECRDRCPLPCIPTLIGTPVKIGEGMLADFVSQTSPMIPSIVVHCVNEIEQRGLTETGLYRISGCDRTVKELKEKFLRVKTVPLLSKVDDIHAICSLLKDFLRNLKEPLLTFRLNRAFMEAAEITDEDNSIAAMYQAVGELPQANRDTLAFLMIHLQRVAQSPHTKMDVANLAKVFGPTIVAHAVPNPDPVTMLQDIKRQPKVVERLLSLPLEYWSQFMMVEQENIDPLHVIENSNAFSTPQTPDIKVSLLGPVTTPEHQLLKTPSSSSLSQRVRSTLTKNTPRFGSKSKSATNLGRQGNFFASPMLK

inhibition, inactive:
COc1cc(O)c2c(c1)COC2=O 4.96%
C=CCc1cc(OC)ccc1OCCON1C(=O)CCC1=O 8.6%
CN(C)c1cccc(C(=O)OCC(=O)NC(=O)NCc2ccccc2)c1 -0.47%
CCOC(=O)c1cnc(Nc2ccccc2)nc1C(F)(F)F 1.7%
Cc1c(N=Cc2ccc(-c3ccc(Cl)cc3)o2)c(=O)n(-c2ccccc2)n1C 3.54%
O=C(Cc1cccc(C(F)(F)F)c1)OCN1C(=O)c2ccccc2C1=O 4.25%
CCCCCC(=O)Nc1cc(S(=O)(=O)N2CCCCC2)ccc1N1CCCCC1 9.51%
CCS(=O)(=O)c1ccc(O)c(NC(=O)CCCC(=O)O)c1 13.8%
Cc1ccc(-c2nc(CS(=O)(=O)CC(=O)NCc3cccc(F)c3)c(C)o2)cc1 7.24%
CC#C[C@@H](CC)c1ccc2ccn(C)c2c1 9.11%
O=C1c2cc(CO)cc(O)c2C(=O)c2c(O[C@@H]3OC(CO)[C@@H](O)[C@@H](O)[C@@H]3O)cccc21 (stereo not given in full) 7.99%
O=C1c2c(O)cccc2C(C2OC(CO)[C@@H](O)[C@H](O)[C@H]2O)c2cc(CO)cc(O)c21 (stereo not given in full) 11.8%
Cc1ccc2c(C(=O)N3CCN(c4ccccc4)CC3)cc(-c3cccnc3)nc2c1C 6.48%
COC(=O)CC1SC(=O)NC1=Nc1ccc(C)cc1 (stereo not given) 8.37%
COC(=O)CC1SC(=O)NC1=Nc1ccc(OC)cc1 (stereo not given) 6.86%
Cc1cc(Nc2ccccc2Cl)n2nnnc2n1 2.54%
COC(=O)CSc1nc(N)c2c3c(sc2n1)C(c1ccccc1)SC(c1ccccc1)C3 (stereo not given) 6.76%
O=C1C(=C(O)c2ccccc2)C(=O)c2ccccc21 8.92%
O=C1C(=O)c2ccc(-c3ccccc3)cc2-c2ccccc21 7.95%
COc1ccc(N(CC(=O)Nc2ccccc2F)S(=O)(=O)c2ccc(OC)c(OC)c2)cc1 -10.3%
COc1ccc(C(=O)Nc2cccc3nc(C)ccc23)cc1OC 12.2%
CN(C)Cc1c(O)ccc2occ(C(=O)c3ccccc3)c12 6.64%
Cc1ccc(C(=O)c2coc3ccc(O)c(Cl)c23)cc1 16%
COc1ccc(NC(=O)COc2ccc3c(c2)OCO3)cc1 6.39%
COc1cccc(CN2CC(C(=O)NC3CCCCCC3)CCC2=O)c1 (stereo not given) 2.79%
CC(C)c1ccccc1OCC(O)CN(CC(O)COc1cccc2ccccc12)C(C)C (stereo not given) 4.64%
CCN(CCNCC(O)COCc1ccc(Cl)cc1)c1cccc(C)c1 (stereo not given) 31.7%
C=CCOc1ccc(C(=O)Nc2ncn[nH]2)cc1 4.62%
COc1ccc(NC(=O)C2CCCO2)cc1OC (stereo not given) 10.4%
COc1ccc([C@@H](OC)[C@@]2(Cc3ccc(O)cc3)N=C(N)N(C)C2=O)cc1 0.02%
COc1ccc(NC(=O)c2ccccc2NC(=O)C2CCCO2)cc1 (stereo not given) 10.5%
CC(=Nc1ccccc1)c1sc2ccccc2c1O 19.1%
CC(=Nc1ccc(C)cc1)c1sc2ccccc2c1O 2.37%
O=c1[nH]c(SCc2ccccc2)nc2ccsc12 6.38%
O=C(NCc1ccccc1)/C(=C/c1ccccc1)NC(=O)c1ccco1 2.6%
O=C(NCc1ccccc1)/C(=C\c1ccccc1)NC(=O)c1ccco1 6.99%
COc1ccc(NC(=S)N2CCNC(=O)C2CC(=O)Nc2ccc(C)cc2)cc1 (stereo not given) 15.2%
COc1ccc(Br)cc1/C=N/NC(=O)CN1CCCCC1 14.3%
O=C(CCN1CCN(C(c2ccccc2)c2ccccc2)CC1)N/N=C/c1ccc(O)cc1O 30.9%
COc1ccc(/C=N/NC(=O)CN2CCCC2)cc1 -0.98%
COc1ccc(OC)c(/C=N/NC(=O)CCN2CCN(C(c3ccccc3)c3ccccc3)CC2)c1 -2.42%
COc1ccc(/C=N\NC(=O)CCN2CCN(c3ccccc3)CC2)cc1OC 7.5%
COc1cc(/C=N/NC(=O)CCN2CCN(c3ccccc3)CC2)cc(OC)c1OC 4.52%
NNC(=O)CCN1CCN(C(c2ccccc2)c2ccccc2)CC1 -8.98%
O=C(CCN1CCCCC1)N/N=C/c1ccc(Br)cc1 7.98%
CN(C)CCN(Cc1ccco1)S(=O)(=O)c1csc(C(N)=O)c1 4.25%
O=C(c1ccccn1)N1CCN(C(=O)c2ccccn2)CC1 3.69%
O=C(c1ccc(OC2CCN(CCCc3ccccc3)CC2)cc1)N1CCCC1 3.48%
NC(=O)NCC1CC1 4.2%
O=C(OCC(=O)N1N=C(c2ccc(Cl)cc2)CC1c1ccco1)c1ccccc1O (stereo not given) 3.05%
CC[C@]12c3[nH]c4cc(-c5ccco5)ccc4c3CCN1C(=O)[C@@H](CC(=O)NC/C=C(\C)CCC=C(C)C)C[C@@H]2C(=O)N1CCN(C(=O)C2CC2)CC1 -1.48%
O=C1CSC(c2ccco2)N1 (stereo not given) 0.85%
O=C(O)C1CSC(c2ccncc2)N1 (stereo not given) 8.95%
COc1ccc(/C=C2/C(=O)N(c3ccccc3)N=C2C)cc1OC 17.9%
COc1ccccc1/C=C1/C(=O)N(c2ccc([N+](=O)[O-])cc2)N=C1C 4.92%
CC1=NN(c2ccccc2)C(=O)/C1=C/N(C)C 8.12%
CCOc1cc(/C=C2\C(=O)N(CCC#N)N=C2C)ccc1OCC(N)=O 21.4%
CC1=NN(c2ccccc2)C(=O)/C1=C/C=C/c1ccccc1 6.5%
COc1cc(C=C2C(=O)OC(C)(C)OC2=O)ccc1OCC(=O)Nc1ccccc1 4.19%
C#CCOc1ccc(/C=C2/C(=O)N(c3cccc(C(=O)O)c3)N=C2C)cc1OC 31.7%
COc1ccc(/C=C2/C(=O)N(c3ccccc3)N=C2C)cc1Br 1.8%
O=C(C1CCN(c2nnc(N3CCCC3=O)s2)CC1)N1CCN(c2cccc(C(F)(F)F)c2)CC1 7.18%
COC(=O)c1cccc2c(C(=O)O)cc(-c3ccccc3)nc12 3.38%
c1ccc2c(c1)ccc1nnc(SCc3ccc4c(c3)OCCO4)n12 3.92%
CC(=O)OC1CC2(C)C(CCC2(O)C(C)=O)C2CCC3C(Cl)C(=O)CCC3(C)C12 (stereo not given) 2.5%
COCC(=O)N1C[C@H]2CON(C)[C@H]2C[C@H]1c1cccc(-c2ccccc2OC)c1 15.1%
CCOP(=O)(OCC)c1ccc2c(c1)C(=O)c1ccccc1CC2 9.38%
CCOc1ncccc1C(=O)OCc1c(F)cccc1Cl -3.89%
CC(C)(C)C(=O)Nc1c2c(nn1-c1ccc(F)cc1)CSC2 11%
CCCc1ccc2oc(C(=O)NCCN3CCCC(C(N)=O)C3)c(C)c2c1 (stereo not given) -11.6%
COc1ccc2ccccc2c1CNCCCN1CCOCC1 5.19%
CN1CCN(/N=C/c2ccc(-c3ccccc3)cc2)CC1 13.1%
O=C(O)/C=C/c1nc(-c2ccccc2)n2ccccc12 16.7%
CN1CCN(/N=C/c2nc(-c3cccc([N+](=O)[O-])c3)n3ccccc23)CC1 12.2%
CN1CCN(/N=C/c2nc(-c3ccccc3Cl)n3ccccc23)CC1 21.2%
CSc1ccc(/C=N/N2CCN(C)CC2)cc1 11.3%
CC(C)(C)c1ccc(-c2nc(C=O)c3ccccn23)cc1 -4.54%
O=Cc1nc(-c2ccccc2Cl)n2ccccc12 3.46%
O=Cc1nc(-c2ccc(Cl)cc2)n2ccccc12 -3.25%
CSCC[C@H](NC(=O)C1CCC(CNC(=O)[C@@H]2CCCN2C(=O)OC(C)(C)C)CC1)C(=O)O (stereo not given in full) 0.46%
Cc1ccccc1COCCN1CCN(S(=O)(=O)c2ccccc2)CCC1=O 12.5%
CC(C)Oc1ccc(C(=O)Nc2ccc([N+](=O)[O-])cc2)cc1 11.4%
Cc1cc(=O)oc2cc(NC(=O)c3ccccc3Cl)ccc12 9.35%
CCCc1c(C(=O)N/N=C/C=C/c2ccccc2)nnn1-c1nonc1N 15.9%
COc1ccc(OC(=O)c2cccc(S(=O)(=O)N3CCCC3)c2)cc1 15.8%
O=C(Oc1cccnc1)c1cc(S(=O)(=O)N2CCCCC2)ccc1Cl 2.68%
O=[N+]([O-])c1ccc(C2=Nn3c(Cn4nnc5ccccc54)nnc3SC2)cc1 10.3%
C=C(C)COc1ccc(-c2nc(N)ncc2Oc2ccccc2OCC)c(O)c1 10.4%
CCOc1ccc(-c2nc(N)ncc2Oc2ccc(OC)cc2)c(O)c1 1.9%
COc1cccc(Oc2cncnc2-c2ccc(OC)cc2O)c1 8.42%
COc1cccc(Oc2cnc(N)nc2-c2ccc(OC)cc2O)c1 6.49%
C=C(C)COc1ccc(-c2nc(N)ncc2Oc2ccc(OC)cc2)c(O)c1 -7.13%
CCOc1ccc(-c2[nH]ncc2Oc2ccccc2OCC)c(O)c1 6.69%
Cc1ccc(S(=O)(=O)N2CCOCC2)cc1C(=O)OCC(=O)NC1CCCC1 3.52%
CC(C)(C)NC(=O)NC(=O)COC(=O)CNC(=O)c1cccc(F)c1 0.76%
